The source of these data is the supplement of paper PMC12636033.

± gives the standard deviation of the averaged measurements. The full ranking holds about 33,000 sequences; the median of “E-score (rank enrichment, -0.5 to 0.5)” is about -0.0043, and the highest 2% start at about 0.24. The entries come from a sample that favours the highest values as a whole.

This assay has as its system 2Sp-muMax20 (muMax20 with two 2,6-bis(methyl)pyridine Cys staples). Kind of assay: PBM 8-mer E-score (E-score (rank enrichment, -0.5 to 0.5)); higher = stronger preferential binding. How it is done:
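Protein binding microarray (universal PBM chip covering all 10-mers in fixed probe flanks) with chemically synthesized human Max(13-93) bHLH-LZ analogs (not full-length Max) bearing noncanonical residues (hArg, Tha, Aib, Nle at 65) and aromatic Cys staples. Read-out per 8-mer (and its reverse complement): E-score (rank-based enrichment, -0.5 to 0.5) and Z-score of median probe intensity.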
In the case of GTGCGCAA, the “PBM 8-mer E-score” value is -0.0392 ± 0.038.
As for AAATATTG, the “PBM 8-mer E-score” value is 0.075 ± 0.0023.
Next, ATAACTTC: 0.0494 ± 0.033.
In the case of AAATGTGG, the “PBM 8-mer E-score” value was 0.138 ± 0.015.
For ACCTTAAT, the “PBM 8-mer E-score” value was found to be 0.0925 ± 0.027.
Take AAACCTGA: the “PBM 8-mer E-score” value came out at -0.0739 ± 0.087.
Then GCCCCAAC, with 0.267 ± 0.013; and ATCCCCAT, with 0.104 ± 0.064; and TATGATAA, with 0.0434 ± 0.066.
For the sequence AAGATCTA, the “PBM 8-mer E-score” value is -0.063 ± 0.13.
With GGTAAACC, the “PBM 8-mer E-score” value is -0.203 ± 0.077.
ATCATGAG: the “PBM 8-mer E-score” value is 0.0344 ± 0.13.
In the case of GTGTACAA, the “PBM 8-mer E-score” value was 0.198 ± 0.029.
Then GCTTCAGA, with -0.0923 ± 0.073; and TCCAGTAA, with 0.071 ± 0.076.
Then CACGCGCA, with 0.0178 ± 0.093; and CTGGGCGA, with -0.174 ± 0.045.
Take CAAAGCGC: the “PBM 8-mer E-score” value is -0.0804 ± 0.097.
On to ATAAGGAT, for which the “PBM 8-mer E-score” value is 0.258 ± 0.011.
GCTGTTGA: the “PBM 8-mer E-score” value was -0.119 ± 0.013.
Then CAAAAGTG, with 0.11 ± 0.016.
With GGGCGTCA, the “PBM 8-mer E-score” value was 0.12 ± 0.063.
Next, CAATGTGA: 0.146 ± 0.013; ATAACATC: 0.236 ± 0.034.
Regarding AATTCCCC, the “PBM 8-mer E-score” value was 0.123 ± 0.015.
Then ATGTGTTG, with 0.254 ± 0.023.
CTGGCAAG: the “PBM 8-mer E-score” value is -0.0269 ± 0.07.
Next, AAACGTGG: 0.0452 ± 0.042.
Then GTCAAATA, with 0.163 ± 0.093; and AGTAATGG, with 0.122 ± 0.043; and GACGTGGA, with 0.055 ± 0.0074.
Turning to CCTAATTA, the “PBM 8-mer E-score” value is 0.0904 ± 0.21.
On to CCTGTATA, for which the “PBM 8-mer E-score” value amounted to 0.0769 ± 0.072.
On to CCCCCACA, for which the “PBM 8-mer E-score” value was -0.205 ± 0.084.
As for GTACATAA, the “PBM 8-mer E-score” value was 0.171 ± 0.011.
Regarding GGCGCGCC, the “PBM 8-mer E-score” value amounted to -0.0216 ± 0.12.
Consider ATAATACG, for which the “PBM 8-mer E-score” value is 0.177 ± 0.032.
CGGGACCG: the “PBM 8-mer E-score” value was -0.357 ± 0.032.
For CGAGGTTC, the “PBM 8-mer E-score” value is -0.105 ± 0.037.
Then GAAAGTCA, with -0.0504 ± 0.065.
As to GCAGATCC, the “PBM 8-mer E-score” value is -0.0702 ± 0.063.
As for AGAGCCAA, the “PBM 8-mer E-score” value stood at 0.00188 ± 0.0012.
Consider ATGCTTTA, for which the “PBM 8-mer E-score” value was 0.138 ± 0.081.
CAGTGGAG: the “PBM 8-mer E-score” value was determined as 0.0231 ± 0.066.
Then GGTTCTAA, with -0.026 ± 0.026; and CGCAGTGA, with -0.145; and CTATCTTC, with 0.0745 ± 0.024.
In the case of ATTTTATA, the “PBM 8-mer E-score” value came out at 0.264 ± 0.03.
Then CCATATCA, with 0.114 ± 0.071; and ATATGAGC, with 0.148 ± 0.011.
In the case of CTGAAGGC, the “PBM 8-mer E-score” value is -0.247 ± 0.05.
On to AAATCCCT, for which the “PBM 8-mer E-score” value was -0.0147 ± 0.019.
As for ACTATAAA, the “PBM 8-mer E-score” value was 0.115 ± 0.014.
In the case of GTATAATA, the “PBM 8-mer E-score” value is 0.26 ± 0.018.
Regarding AAAACATT, the “PBM 8-mer E-score” value was 0.0666 ± 0.088.
Next, TAATATAA: 0.242 ± 0.035; TCATTTCA: 0.171 ± 0.068.
Turning to GCATTATA, the “PBM 8-mer E-score” value was 0.186 ± 0.059.
As for GTACCAAC, the “PBM 8-mer E-score” value was found to be -0.0554 ± 0.078.
Turning to AGTCGCAA, the “PBM 8-mer E-score” value turned out to be 0.119 ± 0.018.
Then AAACTGTA, with 0.00471 ± 0.023; and GAGGTACA, with -0.0106 ± 0.013.
Consider GCTTGTCA, for which the “PBM 8-mer E-score” value is -0.15 ± 0.028.
Next, ATAGACTC: 0.154 ± 0.021; TGTGAAAA: 0.289 ± 0.035; GACTATAC: 0.141 ± 0.068.
Next, ACATAAAA: 0.144 ± 0.037; GAAAATGC: 0.127 ± 0.028.
For the sequence TTCCCCAA, the “PBM 8-mer E-score” value was 0.173 ± 0.06.
Then CCACCCCA, with 0.254 ± 0.043; and GATGCGTA, with 0.12 ± 0.027.
For CATGCACA, the “PBM 8-mer E-score” value was 0.251 ± 0.033.
Turning to ACGGAGTC, the “PBM 8-mer E-score” value was -0.0911 ± 0.056.
As to CATAAAAA, the “PBM 8-mer E-score” value came out at 0.17 ± 0.062.
Turning to CGCACGCG, the “PBM 8-mer E-score” value worked out at 0.178 ± 0.032.
Then CCAGTATC, with -0.0909 ± 0.022.
AACACGTG: the “PBM 8-mer E-score” value worked out at 0.4615 ± 0.0029.
As for ATAAAGCG, the “PBM 8-mer E-score” value is 0.0648 ± 0.005.
For AGGTGCGC, the “PBM 8-mer E-score” value was -0.139 ± 0.056.
Then ACCTCCAC, with -0.105 ± 0.0033; and GCATAGTA, with 0.273 ± 0.032.
For the sequence AACTACTA, the “PBM 8-mer E-score” value came to 0.144 ± 0.025.
For the sequence CCCATTCC, the “PBM 8-mer E-score” value was -0.0919 ± 0.059.
ATAACACA: the “PBM 8-mer E-score” value amounted to 0.253 ± 0.075.
For CATGCGAC, the “PBM 8-mer E-score” value worked out at 0.308 ± 0.019.
CGCTATAG: the “PBM 8-mer E-score” value came out at 0.0363 ± 0.071.
Regarding CTTTCCCA, the “PBM 8-mer E-score” value was -0.0651 ± 0.061.
AGTAATAG: the “PBM 8-mer E-score” value is 0.254 ± 0.02.
Regarding GCATCATA, the “PBM 8-mer E-score” value was 0.169 ± 0.0065.
Then AGGGCTCA, with -0.0979 ± 0.031; and GATCGGTA, with 0.0193 ± 0.038; and GGCGGGGA, with 0.327 ± 0.0043.
For the sequence CAGTCTCA, the “PBM 8-mer E-score” value was -0.0913 ± 0.013.
Next, GGCAACAC: 0.0268 ± 0.038.
On to ATAAAACG, for which the “PBM 8-mer E-score” value is 0.145 ± 0.057.
On to TAATGACA, for which the “PBM 8-mer E-score” value came out at 0.25862 ± 7.8e-05.
Consider AGACTTAG, for which the “PBM 8-mer E-score” value came to -0.023 ± 0.017.
Turning to TATATAGA, the “PBM 8-mer E-score” value was 0.166 ± 0.025.
Next, CACGCGTC: 0.2622 ± 0.0015; GTCAATTA: 0.0735 ± 0.075.
For the sequence AAAGGGGT, the “PBM 8-mer E-score” value came to 0.123 ± 0.013.
With GTGTAATA, the “PBM 8-mer E-score” value came to 0.162 ± 0.042.
Then TAAGATAA, with 0.0454 ± 0.027.
For the sequence CTAGGGGA, the “PBM 8-mer E-score” value is 0.0989 ± 0.024.
Turning to AGAGTCGC, the “PBM 8-mer E-score” value is 0.0183 ± 0.052.
With AGCATGCA, the “PBM 8-mer E-score” value is 0.301 ± 0.023.
Then ACATGTAC, with 0.311 ± 0.0047; and CTAATTAC, with 0.108 ± 0.024; and TGACTACA, with 0.0909 ± 0.018.
For the sequence AAAGCTGA, the “PBM 8-mer E-score” value was found to be 0.285 ± 0.0073.
Consider ACGTGATA, for which the “PBM 8-mer E-score” value was 0.222 ± 0.02.
As to ATCACGCC, the “PBM 8-mer E-score” value is 0.192 ± 0.043.
TATCCGCA: the “PBM 8-mer E-score” value is 0.0196 ± 0.089.
For CATTATAA, the “PBM 8-mer E-score” value was 0.246 ± 0.1.
In the case of ATTAACAA, the “PBM 8-mer E-score” value was 0.161 ± 0.042.
For the sequence ACAAAGCT, the “PBM 8-mer E-score” value was 0.00391 ± 0.011.
Take GATCAGAA: the “PBM 8-mer E-score” value was -0.0464 ± 0.015.
Consider CTTGATTA, for which the “PBM 8-mer E-score” value was 0.0552 ± 0.1.
Turning to TCTGAAAA, the “PBM 8-mer E-score” value worked out at -0.037 ± 0.13.
ATCACGGA: the “PBM 8-mer E-score” value was -0.0223 ± 0.047.
